PubChem BioAssay (NCI)
Values joined by “and” are separate entries in the source; they are usually repeats but may differ in a detail not shown here. Equal entries are not always repeated. The panel holds about 83,000 compounds, 20% with a hit somewhere; the sample as a whole holds those more often.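 The test compound was applied at a single concentration to cells in 96-well plates for 48 hours, and percent growth was recorded.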 Active and inactive are the calls of the source. The calls were made as follows: active = growth percent below 10; inactive = the rest.

test system: MCF7 breast; experiment: NCI-60 one-dose screen, 48 h (100 = growth as untreated, 0 = no growth, -100 = all killed); settings: 10 µM unless noted

SMILES	growth
CC(=N/N=C/c1ccccn1)/C(C)=N/N=C(C)/C(C)=N/N=C(C)/C(C)=N/N=C(C)/C(C)=N\N=C\c1ccccn1	84.9% [100 µM] (inactive) and 89.9% [100 µM] (inactive)
CCCCCCCCCC(O)CC(=O)c1c(O)cccc1O (stereo not given)	-63.9% [100 µM] (active) and -46.7% [100 µM] (active)
O=C1NC(N/N=C\c2ccccc2)=N/C1=C/c1ccccc1	-46% [100 µM] (active) and -100% [100 µM] (active)
C[C@@H]1CC[C@H]2C(C)(C)[C@H]3C[C@@]12CC[C@@]3(C)O	93.1% [100 µM] (inactive) and -100% [100 µM] (active)
CC(C)=CC(O)C/C(C)=C/CC/C(C)=C/CCC1(C)C(CCCO)/C(=C(/C)C=O)CCC1(C)O (stereo not given)	-22.6% [100 µM] (active) and -6.67% [100 µM] (active)
Cc1ccc(/C=N/Nc2cnccn2)s1	14.7% [100 µM] (inactive) and 4.18% [100 µM] (active)
Cc1ccc(/C=C2/N=C(N/N=C\c3ccccc3)NC2=O)cc1	1.56% [100 µM] (active) and 22.5% [100 µM] (inactive)
NNc1[nH]c(=S)[nH]c1C(N)=O	98.4% [100 µM] (inactive) and 70.9% [100 µM] (inactive)
Cc1ccc(F)cc1NC(=O)O/N=C(\Cl)C(C)C	72.4% [100 µM] (inactive) and 46.2% [100 µM] (inactive)
CCOC(=O)c1cc(C)nc2c1c(=O)n(-c1ccccc1)c(=O)n2CCCCN1CCN(c2ncccn2)CC1	100% [100 µM] (inactive) and 90.8% [100 µM] (inactive)
